Measured values from ChEMBL document CHEMBL3988442, “University of Dundee, Small-Polar-MMV Screening Library” (2021).
Screen size: about 53,000 compounds; about 900 (1.7%) showed an effect of 50% or more. Only a selection was taken, and strong results are over-represented in it overall.

tested on: Mycobacterium tuberculosis; assay: Cornell - Phenotypic assay to identify agents that inhibit growth of Mycobacterium tuberculosis; format: functional; parameters: scale not given: direction of the effect not stated beside the values; settings: 10 mM as filed; unlikely as a test dose

| SMILES | Percent Effect [%] |
| --- | --- |
| CC(C)NC(=O)c1csc(NC2CC2)n1 | 29.51 |
| COc1cccc(S(=O)(=O)CCN2CCCN(C(C)=O)CC2)c1 | 16.19 |
| Cc1ncc(CNC(=O)Cc2ccsc2)c(C2CCCN2C)n1 (configuration not stated) | 11.73 |
| CNC(=O)c1ccc(C2CN(C(=O)c3scnc3C)CCO2)nc1 (configuration not stated) | -17.28 |
| Cc1cnc(C)c(N2CCCC(CO)(Cc3ccccc3C)C2)n1 (configuration not stated) | 5.498 |
| Fc1ccc(Nc2ccc(C3CCN(Cc4ncc[nH]4)CC3)nc2)nc1 | 12.33 |
| COCCN1C(=O)CO[C@H]2CN(Cc3cccc(OC)c3F)C[C@@H]21 | -23.69 |
| O=C(N1CCOCC1)[C@@]12CCO[C@@H]1CCN(C1CCCCC1)C2.O=C(O)C(F)(F)F | -10.99 |
| Cc1cc(-c2cnc(NCc3ccc4c(c3)OCO4)nc2C(C)C)on1 | 24.22 |
| CCn1cc(CN2CCC(c3ncc(Cl)cc3S(C)(=O)=O)CC2)c(C)n1 | 37.62 |
| Cc1nc(C2CCCNC2)cc(N(C)CCc2ccccc2)n1 (configuration not stated) | 0.6184 |
| CCOCCNC1(c2ccc(Cl)cc2)CCOCC1 | -7.005 |
| O=C(Nc1ccccc1OCCc1ccccn1)NC1CCOCC1 | -20.67 |
| COc1cc(C2CC(=O)Oc3cc(C)[nH]c(=O)c32)ccc1O (configuration not stated) | 15.79 |
| O=C(c1cnc(-c2cccnc2)nc1)N1CCSCC1 | -5.308 |
| O=C(c1cnccn1)N1CCC(Oc2ncccc2Cl)CC1 | 13.63 |
| O=C(c1cccc2ccnn12)N1CCCC1Cn1cccn1 (configuration not stated) | 2.312 |
| CCCc1nnc(N2CCN(c3ccccc3Cl)CC2)o1 | 51.83 |
| COc1c(C2CCCN2Cc2nc(C3CC3)no2)c(C)nn1C (configuration not stated) | -19.26 |
| CCC(=O)Nc1ccc(C(C)Nc2nc3c(cnn3C)c(=O)[nH]2)cc1 (configuration not stated) | 16.12 |
| O=C(NCCNC(=O)c1scnc1Cl)c1cccs1 | -53.65 |
| CS(=O)(=O)c1ccc(-c2ccccc2C(=O)O)cc1 | -4.334 |
| C[C@H](NC(=O)OC(C)(C)C)c1nnc(S(=O)(=O)Cc2cccc(F)c2)o1 | -26.24 |

| SMILES | Percent Effect [%] |
| --- | --- |
| Cc1noc(C(C)NC(=O)[C@@H](C)NC(=O)OC(C)(C)C)n1 (some centres not stated) | 27 |
| Cc1nnc(N2CC[C@H](OCC3CC3)[C@@H](Cc3ccccc3)C2)s1.O=C(O)C(F)(F)F | 73.55 |
| CCCS(=O)(=O)N1CCC2(CC1)CN(CC1CCOC1)c1ccccc12.O=C(O)C(F)(F)F (configuration not stated) | 53.88 |
| CCCc1nc(NCCc2ccccc2)c2c(n1)c(C)nn2CC | 98.38 |
| COCc1nc2cc(NCc3ccc(C)o3)ccc2o1 | 107.3 |
| COCc1nc(CNc2cccc(-c3csc(C)n3)c2)cs1 | 38.18 |
| Cl.O=C(NC1CCCC1)c1ccnc(C2CCNCC2)c1 | 56.56 |
| O=S(=O)(c1ccccc1Cl)N1CCC2(CC1)OCCS2 | 36.27 |
| Cc1cnc(CCNC(=O)NCCc2ccc(O)cc2)s1 | 16.98 |
| COC(=O)[C@H](CCSC)NC(=O)Cn1ccc2c(Cl)cccc21 | 106.6 |
| Cc1ccc(-c2cc(C(=O)NCCC3=CCCCC3)[nH]n2)o1 | 52.86 |
| Cc1ccc(N(C)[C@@H]2CC[C@@H]3CN(C(=O)C4CCOCC4)C[C@@H]32)nn1 | -1.727 |
| CN1CCCC(c2cccc(-c3cccc(C(F)(F)F)c3)n2)C1 (configuration not stated) | 30.4 |
| Cc1ccccc1CC1(C(=O)O)CCCN(c2ncnc3[nH]ccc23)C1 (configuration not stated) | 8.891 |
| COC(=O)c1sccc1S(=O)(=O)N1CCC(Oc2cnccn2)CC1 | 11.89 |
| O=C(NCCNc1ncccn1)c1ccc(Br)cc1 | -16.37 |
| CCCN(C(=O)c1ccncc1)c1nc2c(s1)CCc1c-2cnn1C | 54 |
| CNC(C)Cc1ccccc1Sc1ccc(O)cc1.Cl (configuration not stated) | 105.4 |
| CC(O)CNC(=O)c1nc(Cc2c(Cl)cccc2Cl)no1 (configuration not stated) | 19.28 |
| Cc1ccc(C(=O)N2CCSCC2)cc1NC(C)C | 8.4 |
| Cc1nccn1-c1nccnc1C1CCCN(C2CCCC2)C1 (configuration not stated) | -26.29 |
| Cc1cc(-c2cc(N)c(=O)n(CC(=O)NCC3CCCCC3)n2)c(C)o1 | -31.85 |
| COc1ccc(N2CCC(NC(=O)c3sccc3C)CC2)cc1 | -7.923 |

| SMILES | Percent Effect [%] |
| --- | --- |
| COCCN1CCN(S(=O)(=O)c2ccccc2)Cc2cccnc21.O=C(O)C(F)(F)F | 12.13 |
| Cc1c(CN2CCOCC2)c(O)n(CCO)c(=O)c1C#N | -84.89 |
| Cc1nn(CC(C)C)c(N(C)C)c1CNCc1cccnc1N(C)C | 34.46 |
| O=C(CCn1nc(C(F)(F)F)c(Cl)c1C1CC1)NN1CCOCC1 | 6.641 |
| COc1cccc(CNc2ccc(F)c(Cl)c2)c1O | 58.04 |
| Cc1ccccc1C(=O)N1C[C@@H](O)[C@H](N2CCOCC2)C1 | 51.24 |
| CNC(=O)c1cc(NC(=O)Nc2cnn(CC(C)C)c2)ccc1F | 69.74 |
| CCCc1cc(=O)[nH]c(-c2cccc(CN3CCCCCC3)c2)n1 | 11.6 |
| CC(=O)N1CCCC(c2ccc(C(=O)NC3CCCC3)cn2)C1 (configuration not stated) | -27.02 |
| CC(c1nc(C(C)(C)C)no1)N1CCN(CC(=O)N2CCOCC2)CC1 (configuration not stated) | 7.513 |
| Cc1nnc(CN2CCCC2c2ccsc2)o1 (configuration not stated) | 14.43 |
| CCS(=O)(=O)N1C[C@H]2CN(CC3CC3)C(=O)[C@H]2C1 | -29.96 |
| Cc1cc2ccccc2n1CCC(=O)N1CCCCC1CCO (configuration not stated) | 105.9 |
| O=C(NCc1ccco1)[C@@H]1CCO[C@@H]2CCN(c3ncccn3)C[C@@H]21.O=C(O)C(F)(F)F | -22.51 |
| C[C@@H]1CN(C(=O)c2cc(COc3ccc4c(c3)OCO4)[nH]n2)C[C@H](C)O1 | 3.14 |
| O=C(Cn1ccc2ccccc21)N1CCC(Oc2cnccn2)CC1 | 24.96 |
| O=C(N[C@@H]1CCC[C@@H](N2CCCC2)[C@@H]1O)c1cnn2cccnc12 | -2.756 |
| COCCN1CCCC(c2nc(C)n3c(C)c(C)sc23)C1 (configuration not stated) | 6.759 |
| CN(Cc1ccncc1)c1cncc(Br)c1 | -1.215 |
| CN(C)CC(=O)N1CCCC1c1ccccn1 (configuration not stated) | -4.262 |
| Cc1cnc(N2C(=O)CSC2c2ccccc2)s1 (configuration not stated) | 7.465 |
